Whole data set: some 25,000 sequences, median “ln(normalized median fluorescence intensity)” near 9.7, cut for the highest 2% near 11. The full list was thinned out, with the highest values kept by preference.
Tested on: PfAP2-HC AP2 domain (GST-tagged)
Test: gcPBM binding intensity (ln(normalized median fluorescence intensity)); higher = stronger DNA binding
Outline: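 For binding intensity, the highest Masliner-normalised natural-log median intensity across replicate spots of either probe orientation was taken. Protein bound to the array was stained with Alexa488 anti-GST antibody and scanned at 488 nm. The protein, GST-tagged P. falciparum DNA-binding domains from E. coli at about 25 μg on average, had been applied for 1 h to an Agilent 4 × 180k array of primer-extended double-stranded 36-bp intergenic genomic probes and negative controls.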

Sequence	gcPBM binding intensity (ln)
TTATATTATAGACACACACACAAAAAAAAAAAAAAA [CACACA_site3816]	10.1
AATATATAGCTAAAAACACACAAATATATACACATA [CACACA_site9203]	9.97
ATAAAATACATATAAACACACATATAAACCGACATA [CACACA_site2477]	10.1
ATAATAAGCAAACACACACACACAAAAAAAAAAAAA [CACACA_site720]	11.6
ATAGATATAACATATGCATGTAAAATATAACCACTC [TGCATGCA_site60]	9.97
TACATAAATTAAAACACACACACACTAATAAAAAAA [CACACA_site8712]	11.3
ATGAATTTTTCTCTACAAAAGGATATAATAAAAATA [XGTACX_negctrl_site461]	9.37
TTTTTATTTGGTTGTGTACACATATATATATATATA [CACACA_site5844]	9.84
TGATTATACGCACGCGCACACACAACCAAAAAAAAA [CACACA_site3537]	10.2
AATAAATATAGGTACACACACAAATATGTACATATC [CACACA_site6976]	10.2
TAAATAAAAAAACACACACACATATATATATATATA [CACACA_site2269]	11.4
CACATACACATACAAACACACATTATATATATATAT [CACACA_site8460]	10.4
ACAACAAAAATAAGCACACACAAATATACATACATA [CACACA_site7664]	11.3
CATACACAGAAACACACACACATATATATATATATA [CACACA_site4519]	10.2
CACAGACACGGACACACACACACACCCAGACACATA [CACACA_site4357]	11.6
AAATATATTTCACGCACACACACCCCAAATAAATTT [CACACA_site3820]	11.2
AAATAAGAACATAGAATGCACTTTTTTTTTTTTTCC	9.51
AAAAAAAATATATATGCACACACAAAAAAACAAATT [CACACA_site8349]	10.2
ATATATATAAAACACACACACAAAAAAAATAAAGAC [CACACA_site117]	11.2
AAACGTACATAATACACACACATGTATACATATAAA [CACACA_site2048]	10.2
ATAAGCATCTTTTGTGTGCACATAACAAAAAAAAAA	9.85
CACGCATACAGACACACACACACACCCATATATATA [CACACA_site636]	10.6
ATATATGGGGCGCAGGAAAAGAGTTTTGGAAATAAA [CACACA_negctrl_site1265]	9.63
GAATAATATGGACATACACACATATACATACATATA [CACACA_site2114]	10.1

Sequence	gcPBM binding intensity (ln)
ATTATCAAAAAAAAAAAAAAAAAAAAAAAAAAAAAA [CACACA_negctrl_site1118]	8.87
TCAAAGCACCCATACACACACATATATATATATATA [CACACA_site4317]	10.5
ATAATACCCAAGCACACACACACACCGATATATATA [CACACA_site8344]	11.3
TGTATGTTTATTTATCGTACATATATATATATATAT [XGTACX_site7315]	10.1
ATAATAAAAAAAAATGCACACATATATATATATATA [CACACA_site8766]	9.8
CTTATACATTATTAACGTACATGTTATATGAATAAC [XGTACX_site5752]	9.6
AAAAAAAAAAAACACACACACACACCCATATACATA [CACACA_site2664]	11
ATGTCCTATATTAGTACACACATGAAAATATAAATA [CACACA_site7497]	9.66
ACAATATGCAAAAAGTGTACACATTCATTTATATAA [XGTACX_site1061]	10.1
TATAGATACATATACACACACACACCGACATATATA [CACACA_site9138]	10.8
CAATCAAATGGACACACACACACCTAAACATAAAAG [CACACA_site5524]	10.5
TAAAATATATAAAACTGTACATTTTAAAGGCACAAC [XGTACX_site8342]	9.98
TAAAAGTTGAAGCACACACACAAAAGAAATACAATA [CACACA_site6649]	11.3
ATATTTATTTATAATTGTACTAATAATATATTTTAA [XGTACX_site587]	9.51
TAATTTTTATTCAGTTCACACACGCTTTAATATTAT [CACACA_site9147]	9.94
CAAAAAAAATTATACACACACACACCGATATATATA [CACACA_site4719]	11.1
CACAACATATATATATATATATATATATATATGTGT [CACACA_negctrl_site28]	9.39
TATTTTTATTTTCCTTCACACATTTTTTATATTTTT [CACACA_site5830]	9.83
ATCTTGAAGATTATTTGTACACAAAAGTTAAAATAT [XGTACX_site242]	9.47
ACGATGAATATGTAAAGTACGCAAATGTAACAATAT [XGTACX_site728]	9.91
TATATATAAAAAACATGTACACAAATTTACATACAT [XGTACX_site4777]	9.79
CATATATACCTATATACACACATATAGATTTATATA [CACACA_site6451]	9.78
ATATATCTATATGTGTGTACATATAAGTATTTATAT [XGTACX_site5333]	9.87
CGCGCACCCAGACACACACACACACCGATATATATA [CACACA_site8687]	10.9

Sequence	gcPBM binding intensity (ln)
TATAAATAAATTTATACACACACACCCATATATATA [CACACA_site8183]	10.3
TTTTATAAAAACAAAAACAAAGGCACTTTCTAAAGA [XGTACX_negctrl_site130]	9.58
AAGCAAACATATTAATGTACACACACCCACACACAA [XGTACX_site5806]	11.1
TATATATATTTATACACACACATATATTTATATATT [CACACA_site484]	9.97
TTTTTCAGATCCTATATAGTATCATATAAATTCCAT [CACACA_negctrl_site56]	9.39
AAAAAAAAAAAGAAGGAAACATTTGACCAAAAATAT [GTGCAC_negctrl_site404]	9.58
TCCAAATGTTTGCGTTGTACTCTTTTTTTAAAACTA [XGTACX_site5148]	9.73
ATATTCATTAACCACACACACAAAAAAAATAAAATT [CACACA_site3801]	10.2
CCATTTACATTGTGAAGTACTAAAAAAAAATGTAGA [XGTACX_site7882]	9.48
GTTATATAAAAATATTGTACATTCTATATAAAGTCA [XGTACX_site4418]	9.47
ACATACATACCCCCACGTACGTACCGAAACACCACC [XGTACX_site1982]	9.84
AAAAAAAAAAGACACACACACATATTTATTTATATA [CACACA_site6484]	10.4
TTTTTATGTTATCAAATAAATATAAATATAATTCAT [CACACA_negctrl_site1522]	9.32
TATCAAAATTAGTATACACACAAAATTAATCAAATA [CACACA_site7117]	9.86
AATAGTAAAAGATATACACACACCAAAAAATATAAT [CACACA_site5293]	10.3
CACACCCACAGACACACACACACATATATATATATA [CACACA_site363]	10.8
ATACGTATATAATATACATGCATATATAGCACATAC [TGCATGCA_site376]	9.83
TTTATTTATTAATACACACACACACGCCCACAAAAT [CACACA_site6253]	10.5
CCAACAAAAATAAGCACACACAAATATACATACATA [CACACA_site3606]	11.1
GGGGACGCGGGTGGGGGTACTCACACTATGCAAAAT [XGTACX_site7745]	9.74
AGCACACCCACAAAAACACACACAAAGGTGTTCTTA [CACACA_site8355]	10.5
ATAAAAATTGATTATACACACGCGCACCCACAACAA [CACACA_site3536]	10.3
TATATATATGGACACACACACATATATATATATTTT [CACACA_site5409]	10.3
GATACCTATAGACACACACACATACCTATATACATA [CACACA_site7586]	10.9

Sequence	gcPBM binding intensity (ln)
AACTTTGGCAAACACACACACACACCCACACCCACA [CACACA_site588]	10.5
TACACGCATAAACACACACACACACCCATATATATA [CACACA_site8114]	11.3
ATTATTTACCACAACACACAAATATTTACCAATCAT [CACACA_site5472]	10.5
AAAGATGATAAAATATGTACACACAGTTTATACATT [XGTACX_site8703]	9.95
TATTATATAAAATATTTTATTATATCATCTTCTCTA [XGTACX_negctrl_site319]	9.44
TATATATATATATATTGTACTATATAGTATCTTTTT [XGTACX_site1646]	9.78
TATAATAATCCACAAGCACACACACCCACATATATA [CACACA_site8343]	11.3
AATAATAATGCTTTAACTTTGTTGTTATTTAGAATA [CACACA_negctrl_site1144]	9.44
GTAAAAAAAGAGCACACACACAAAAACACCCACAAA [CACACA_site1292]	10.9
ATATAATGAATTATTAGAAAATAAAATGAATAAAGT [CACACA_negctrl_site690]	9.87
AATATAAAAATGTTTACACACACACCCAAATATATT [CACACA_site2511]	10.2
ACAAAAAAAAAAAAAAAAAAAAAAAAAAAATAATAA [CACACA_negctrl_site1640]	9.18
ATTAAATCTATATATACACACATGTTTGGTATATTC [CACACA_site2657]	9.87
AAAAAAAACAGACACACACACATTCAATATAAAACA [CACACA_site41]	11.3
CAAAAGAAGGTAAACACACACACACCCATACAAAAA [CACACA_site3765]	10.7
AAAAAAAAAAAAAAAACACACATATAGATTTATATA [CACACA_site7196]	9.88
AAAAAAATAGTCTTCTTGCACTTTTTAATTTATTTT	9.6
TTTTTTTTTATAGCTAAACACACATAAGAATATATG [CACACA_site8282]	9.61
CATAAAATATAAAACACACACACATATATTTATATA [CACACA_site6247]	10.5
ACATTATATAAAATATGTACATATAAAAAATTCTAT [XGTACX_site1617]	9.77
AACAGACAGAAACACACACACATATATATATATATA [CACACA_site3394]	10.8
TGGAAAAATAGGCACACACACATATATACATATATA [CACACA_site1297]	10.5
ATAAATATGGAGCACACACACATAAACATACATATA [CACACA_site421]	11.1

— the supplement of paper PMC11417369
